These results are taken from PubChem BioAssay (NCI).

“And” between values parts separate entries of the source, which are not always exact repeats. Identical values can stand only once. Compounds without any hit were thinned out: in the full panel of roughly 83,000, 20% have a hit.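 Single-dose data. Exposure time 48 hours. Values below 10 considered active.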 A number with no mark means an inactive call. The source made the active and inactive calls.

What all share (assay): NCI-60 one-dose screen, 48 h (100 = growth as untreated, 0 = no growth, -100 = all killed)
Details in all cases: 10 µM

In assay [1] the test system is DU-145 prostate.
Assay [2] has as its system K-562 leukemia.
The subject of assay [3] is MALME-3M melanoma.
For assay [4], the system named is MDA-MB-231 breast.
Assay [5] deals with RXF 393 renal.
Assay [6] has as its system SF-268 CNS.
The subject of assay [7] is SF-295 CNS.
The subject of assay [8] is SF-539 CNS.
Assay [9] relates to UACC-257 melanoma.
Assay [10] relates to M14 melanoma.

Consider `O=C(O)c1cc(Cc2ccc(O)c(C(=O)O)c2)ccc1O` (tested in a mixture with another compound), for which the growth is 83% in assay [1]; 68.5% in assay [2]; 89.6% in assay [3]; 66.8% in [4]; 39.6% in assay [5]; 76.9% in assay [6]. Further, the growth is 13.3% in assay [7], 79.2% in [8], 60.5% in assay [9] and 80.5% in [10].
With `[Cl][Hg][c]1ccc(Cl)s1`, the growth was 62.5% in assay [1]; -0.908% (active) in assay [2]; -69.8% (active) in [3]; -47.2% (active) in assay [4]; -90% (active) in [5]; 25.2% in [6]. Further, the growth was 100% in [7], -3.52% (active) in assay [8], 16.4% in assay [9] and -54.5% (active) in assay [10].
For `Cc1ccc(C(=O)C2C(c3ccccc3)N2C2CCCCC2)cc1` (configuration not stated), the growth in assay [1] was 105% and 111%; in [2] it was 87.3% and 83%; in assay [3] it was 98.1% and 97.9%; in assay [4] it was 117% and 112%; in assay [5], 111% and 96.8%; in assay [6], 111% and 102%. The growth was 106% in [7]; 99.9% and 103% in [8]; 89.9% and 98.6% in assay [9]; 93.8% and 92.2% in assay [10].
For `O=C1CCC(=O)N1SC(Cl)(Cl)Cl`, the growth in assay [1] was 120%; in [2] it was 95.3%; in assay [3], 118%; in [4] it was 113%; in [5], 108%; in assay [6] it was 109%. Further, the growth is 117% in assay [7], 109% in assay [8], 110% in [9] and 108% in assay [10].
Regarding `COc1ccccc1[As]=[As]c1ccccc1OC` (configuration not stated), the growth is -89.9% (active) in assay [1]; 8.02% (active) in [2]; -72.8% (active) in assay [3]; -83.2% (active) in assay [4]; -99.5% (active) in assay [5]; -82.9% (active) in [6]. Further, the growth in assay [7] was -86.4% (active); in assay [8] it was -91.4% (active); in assay [9], -95.5% (active); in assay [10], -81.4% (active).
Take `O=[N+]([O-])c1ccc(N(CCO)CCO)c2c1no[n+]2[O-]`: the growth was -44.5% (active) in [1]; -55.9% (active) in assay [2]; -38.2% (active) in assay [3]; -12% (active) in [4]; -21.4% (active) in assay [5]; -17.6% (active) in [6]. In addition, the growth was -23.2% (active) in assay [7], -59.8% (active) in assay [8], 12.1% in [9] and -32.4% (active) in [10].
For the molecule `CC/C(=C/c1ccc(OC)cc1)[N+](=O)[O-]`, the growth in [1] is 31.5%; in assay [2], 5.85% (active); in [3], -36.1% (active); in assay [4] it was -18.5% (active); in assay [5], -79.7% (active); in [6], 38%. Further, the growth in assay [7] is 98.1%; in assay [8] it was -19.6% (active); in assay [9], 4.44% (active); in assay [10], 19.9%.
Regarding `[Cl][Sn]([c]1ccccc1)([c]1ccccc1)[c]1ccccc1`, the growth in [1] was -84.3% (active); in assay [2] it was 0.0368% (active); in assay [3], -64% (active); in assay [5], -81.5% (active); in assay [6] it was -79.2% (active); in assay [7], -62.1% (active). The results for the growth in assay [8], in assay [9] and in assay [10] were -89.5% (active), -93.9% (active) and -76% (active), respectively.
As for `O=[P+](O)c1ccccc1`, the growth in assay [1] was 121%; in assay [2], 103%; in assay [3], 119%; in assay [4], 112%; in [5] it was 115%; in [6] it was 103%. Also, the growth in assay [7] was 109%; in assay [8], 104%; in [9], 101%; in assay [10] it was 100%.
Regarding `C[C@@H]1C[C@@H]([C@H](O)CC2CC(=O)NC(=O)C2)C(=O)[C@@H](C)C1`, the growth in assay [1] was 4.37% (active); in assay [3] it was 1.97% (active); in [4], 0.445% (active); in assay [6], 5.71% (active); in assay [7], 2.62% (active); in [8], -5.66% (active). Moreover, the growth is -4.83% (active) in [9] and -9.1% (active) in assay [10].
For the molecule `COC12c3c(C)cc(O)c4c(=O)occ(c34)C(=O)C1C13COC(=O)c4c(O)cc(C)c(c41)C(=O)C2C3OC(C)=O` (configuration not stated), the growth was 113% in assay [1]; 97.8% in assay [2]; 92.7% in assay [3]; 100% in assay [4]; 115% in assay [5]; 100% in assay [6]. For the same molecule, the growth is 95.9% in assay [8] and 106% in assay [9].
Take `CCOP(=O)(OCC)C(O)c1ccccc1Cl` (configuration not stated): the growth was 97.7% in [1]; 97.7% in [2]; 86.8% in assay [3]; 118% in [4]; 100% in [6]; 112% in [7]. Also, the growth is 91.1% in assay [8], 106% in assay [9] and 103% in [10].
For `Cc1cc(C)c(C[N+](C)(C)C)c(C)c1C`, the growth in assay [1] is 5.6% (active); in assay [2] it was 7.21% (active); in assay [4] it was -12.6% (active); in assay [6] it was 2.43% (active); in assay [7] it was 2.12% (active); in assay [8] it was -7.58% (active). The growth in assay [9] was 16.9%; in [10], 10.5%.
